# HGIII-sPLA2 inh: Inhibits HGIII-sPLA2 liposome hydrolysis, primary screen | Q9NZ20 | QFRET BODIPY PC-A2 liposome hydrolysis, fluorescence | inhibition, % at 12.2 µM | actives 0.56% (n = 370,000);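 active = inhibition above mean plus 3 SD of compounds lying within the high and low control bounds, cut at about 19% in these data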;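 also: 0% = median of test compound wells and 100% = no enzyme DMSO wells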
# PLC-gamma1 inh: PLC-gamma1 (human) inhibition, primary screen; P19174; purified PLC-gamma1, fluorogenic substrate, fluorescence; inhibition, % at 12.2 µM; actives 0.84% (n = 370,000); in the data active = inhibition above about 9.5%
# Target sequence (P19174 whole entry, looked up): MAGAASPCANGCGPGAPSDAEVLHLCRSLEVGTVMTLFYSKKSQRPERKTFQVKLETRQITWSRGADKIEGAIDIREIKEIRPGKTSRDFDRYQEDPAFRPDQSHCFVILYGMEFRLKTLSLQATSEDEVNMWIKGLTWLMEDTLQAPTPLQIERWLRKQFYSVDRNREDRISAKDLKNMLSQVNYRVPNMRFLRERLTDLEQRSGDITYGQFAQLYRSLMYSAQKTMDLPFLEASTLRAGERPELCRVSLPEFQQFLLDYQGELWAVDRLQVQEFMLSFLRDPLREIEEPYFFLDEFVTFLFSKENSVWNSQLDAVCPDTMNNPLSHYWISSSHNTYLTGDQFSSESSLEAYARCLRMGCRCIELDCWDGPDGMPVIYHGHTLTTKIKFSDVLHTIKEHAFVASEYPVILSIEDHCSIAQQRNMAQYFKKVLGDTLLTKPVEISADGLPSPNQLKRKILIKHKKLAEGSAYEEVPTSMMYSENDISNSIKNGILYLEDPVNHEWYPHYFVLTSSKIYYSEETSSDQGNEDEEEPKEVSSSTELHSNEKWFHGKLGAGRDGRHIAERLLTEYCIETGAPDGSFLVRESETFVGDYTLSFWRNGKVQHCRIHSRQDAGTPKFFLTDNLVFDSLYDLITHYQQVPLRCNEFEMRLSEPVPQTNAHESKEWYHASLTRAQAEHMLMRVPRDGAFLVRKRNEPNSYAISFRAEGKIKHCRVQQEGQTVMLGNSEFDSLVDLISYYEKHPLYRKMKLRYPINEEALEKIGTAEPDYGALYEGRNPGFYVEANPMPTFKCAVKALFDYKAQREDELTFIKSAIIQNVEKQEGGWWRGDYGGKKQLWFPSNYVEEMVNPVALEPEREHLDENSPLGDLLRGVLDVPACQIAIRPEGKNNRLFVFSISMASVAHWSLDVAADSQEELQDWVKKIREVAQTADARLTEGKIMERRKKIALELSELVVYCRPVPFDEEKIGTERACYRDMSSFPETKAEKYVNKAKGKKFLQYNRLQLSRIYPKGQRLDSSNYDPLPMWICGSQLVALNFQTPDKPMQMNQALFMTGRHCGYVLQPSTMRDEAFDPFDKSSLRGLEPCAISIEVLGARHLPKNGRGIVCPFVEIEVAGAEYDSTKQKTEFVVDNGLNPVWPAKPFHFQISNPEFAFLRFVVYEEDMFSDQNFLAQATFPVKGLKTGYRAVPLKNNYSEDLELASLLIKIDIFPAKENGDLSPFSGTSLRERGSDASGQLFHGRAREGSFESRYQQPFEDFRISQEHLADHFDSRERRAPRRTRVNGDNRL
# PLC-beta3 inh: inhibitors of human phospholipase C beta3; Q01970; Purified PLC-beta3, fluorogenic substrate, fluorescence; inhibition, % at 12.2 µM; actives 0.18% (n = 370,000); in the data active = inhibition above about 11%;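 also: 0% = median of compound wells on plate and 100% = full blocker control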
# HIF activator: HIF pathway transcriptional activation; U2OS HRE-luciferase reporter, luminescence; normalized: DMSO 0%, desferrioxamine 100%; activation, % at 7.5 µM (by protocol); actives 0.32% (n = 300,000);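 active = mean activation of at least 10% of the iron chelator positive control signal, with at least half of replicates also reaching 10%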
# AHR act: activators of human aryl hydrocarbon receptor. AID 2796. AHR-responsive luciferase reporter cells, luminescence. P35869. actives 2.5% (n = 320,000). activation, % at 5 µM; in the data active = activation above about 47%;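 also: 0% = vehicle wells and 100% = reference agonist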
# Yeast superoxide: lowers age-related superoxide in aged yeast cells; S. cerevisiae aged cells, superoxide DHE fluorescence; hits give low values; superoxide response (% of plate mean), % at 10 µM; actives 0.18% (n = 330,000); AID 2690;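 active = superoxide response under a set limit, about three screen SD below normal, cut at about 65% in these data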;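 also: yeast aged for seven days with compound at 30 °C before DHE staining; 100% = average MFI of all compound-treated wells on the plate with controls excluded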
# CR mimetic CP: yeast aging superoxide inhibition, cherry pick confirmation; shares compounds with Yeast superoxide; AID 434994; S. cerevisiae aging, superoxide DHE fluorescence; hits give low values; actives 1% (n = 850); superoxide response (% of plate), % at 10 µM;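 active = superoxide signal below 65% of the plate average of sample wells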;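 also: cells aged with compound for 7 days at 30 degrees C before staining; 100% equals mean DHE fluorescence of all compound wells on the plate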
# DHE fluor count: compound alters DHE oxidation or fluorescence in yeast; S. cerevisiae BY4741, flow cytometry; hits give low values; AID 435000; fluorescence response, % at 10 µM; 850 tested, under 10 active; shares compounds with Yeast superoxide;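 active = fluorescence response below 15%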;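 also: percent of the mean fluorescence averaged over all compound wells on the plate; lower means stronger quenching of DHE signal or ROS scavenging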
# Numbers without * were called inactive; . = no result given. Compounds with a hit are over-represented: about 3.9% of the library has one in this group of screens.
SMILES,HGIII-sPLA2 inh,PLC-gamma1 inh,PLC-beta3 inh,HIF activator,AHR act,Yeast superoxide,CR mimetic CP,DHE fluor count
COC(=O)c1cc2c(c3c4cc(OC)ccc4n(S(C)(=O)=O)c13)C(=O)N(C)C2,1,-51,-67,.,.,.,.,.
C=CCSc1nnc(-c2ccc([N+](=O)[O-])cc2)o1,4,0,-1,1,-5,64*,106,91
O=C(O)CSc1nc(-c2ccccc2)nc2c1oc1ccccc12,-21,2,-2,0,18,133,.,.
COc1ccc(-c2nc(-c3ccccn3)no2)cc1,11,-6,0,-4,-14,118,.,.
OC(COCC(F)(F)C(F)(F)C(F)(F)C(F)F)Cn1c2ccc(Cl)cc2c2cc(Cl)ccc21 (stereo not given),.,.,.,0,0,97,109,93
CC(=O)c1cccc(NC(=O)Cc2cccs2)c1,-3,1,1,0,-2,104,.,.
CCN=c1scc(-c2ccco2)n1/N=C/c1ccc(O)cc1,4,-13,-25,2,-1,105,.,.
CC(=O)N1CCN(c2cc(-c3ccccc3)nc3cc(-c4cccc(Cl)c4)nn23)CC1,8,-74,-99,.,.,.,.,.
COc1ccc(OCC(=O)N/N=C2\CCCCc3ccccc32)cc1,0,3,2,0,2,146,.,.
CC(C)Nc1ncnc2c1cnn2-c1ccc(Cl)cc1,-2,4,6,0,-13,98,90,91
COc1ccc(NC(=O)CN(C)C(=O)c2ccc(NS(=O)(=O)c3ccc4[nH]c(=O)[nH]c4c3)cc2)cc1,1,5,-4,0,-2,95,.,.
O=C(NC(=S)NCc1ccccc1)c1cccs1,2,-2,-4,0,0,107,.,.
Cc1ccc(N2CCN(C(=O)c3cccc([N+](=O)[O-])c3)CC2)cc1Cl,3,5,1,0,-5,112,88,99
CCC1(c2ccc(F)cc2)NC(=O)N(CC(=O)Nc2cccnc2Cl)C1=O (stereo not given),15,-3,-5,0,1,64*,117,101
CCC(=O)N1CCc2cc(S(=O)(=O)NCCC(=O)N3CCN(c4cccc(C)c4)C(C)C3)ccc21 (stereo not given),-18,4,1,0,2,63*,105,109
Cc1nc2cc(NS(=O)(=O)c3ccccc3F)ccc2s1,4,0,-11,-1,7,84,.,.
Cc1ccc(CNC(=O)Cn2nnc(C(=O)Nc3cc(C)ccc3C)c2N)cc1,7,0,-2,-1,8,57*,99,105
O=C(NCCN1CCOCC1)c1ccc(NC(=O)c2ccc(Br)o2)cc1,2,-1,-7,.,.,.,.,.
COc1ccc(-c2cc(-c3nnc(SCC(=O)Nc4cccc(Cl)c4C)n3N)[nH]n2)cc1,10,6,0,.,.,.,.,.
Cc1ccc(NC(=O)c2ccc(C(=O)c3ccccc3)cc2)nc1,2,5,-1,3,6,63*,98,92
Cc1csc(NC(=O)CSc2nnc(-c3ccncc3)n2C)n1,-1,1,5,0,-1,89,.,.
COc1ccc2c3c(cccc13)N(C)N=C2C,-8,-23,-32,0,19,59*,74,95
C[C@@H]1CN([C@H](C)CO)C(=O)c2cc(NC(=O)Nc3ccccc3)ccc2O[C@@H](C)CCCCO[C@H]1CN(C)S(=O)(=O)c1ccc(F)cc1,-48,0,2,.,.,.,.,.
Cc1ccc(C(=O)CSc2nsc(C)c2C#N)cc1,-29,-2,2,2,-5,109,.,.
COc1ccc(N2C(=O)C(Cl)=C(Nc3ccccc3O)C2=O)cc1,-6,0,3,1,14,88,.,.
SMILES,HGIII-sPLA2 inh,PLC-gamma1 inh,PLC-beta3 inh,HIF activator,AHR act,Yeast superoxide,CR mimetic CP,DHE fluor count
COc1ccc(CNc2nc3ccccc3n2C)c(OC)c1,-3,-1,-6,4,26,99,.,.
CCCc1cc(C(=O)Nc2cccc([N+](=O)[O-])c2)cs1,-18,-1,-7,4,4,65*,95,98
Fc1ccc(Cn2nnc3ccccc32)cc1,.,.,.,-1,0,64*,94,93
CC(C)N1C(=O)C2(OCCCO2)c2cc(Br)ccc21,1,0,-7,-21,-1,60*,122,110
c1ccc(-c2nc3ccccc3[nH]2)cc1,-4,-1,2,4,27,100,.,.
CCC(CO)Nc1cccc2c1S(=O)(=O)N(Cc1cn(Cc3ccc(Cl)cc3)nn1)Cc1ccccc1O2 (stereo not given),-25,3,-3,.,.,.,.,.
Cc1ccc(NC(=O)OC2CC3CC2[C@H]2CCCCN2[C@H]3C)cc1 (stereo not given in full),7,-4,4,.,.,.,.,.
NS(=O)(=O)c1ccc(CCNC(=O)CNC(=O)COc2ccccc2)cc1,2,3,-4,-28,2,55*,98,89
[O-][n+]1c2ccccc2[n+]([O-])c2cc(O)ccc21,2,-2,-15,-1,27,51*,61*,90
CC(=O)Nc1ccc(Nc2nnc(-c3ccc(C)c(S(N)(=O)=O)c3)c3ccccc23)cc1,-2,-14,-26,1,-1,90,106,90
CN(C)[C@H]1CCN(c2cccc3c2S(=O)(=O)N2CC[C@@H](C2)O3)C1,-1,1,0,.,.,.,.,.
COc1cccc(NC(=O)Nc2ccc3c(c2)nc(C)n3C)c1,-1,2,0,0,-13,61*,108,112
CCc1ccc(C2=NN(C(C)=O)C(c3ccco3)C2)cc1 (stereo not given),-10,-2,-1,3,7,102,.,.
COc1cc(NC(=O)NCC2CCN(Cc3ccccc3Cl)CC2)cc(OC)c1OC,-13,1,-8,-15,0,41*,101,93
CCOc1ccc(C=Nn2c(-c3cccc(OC(C)C)c3)n[nH]c2=S)cc1,-9,0,-3,.,.,.,.,.
Cc1nc(-c2ccc(NC(=O)Cc3ccccc3)cc2)cs1,2,3,-6,-22,-5,64*,120,123
CN(C)c1nc(-c2ccccc2)c2cc(Cl)ccc2n1,0,-20,-40,1,2,95,.,.
Cc1nn(-c2ccccc2)c(N2CCCC2)c1/C=N/Nc1ccc(S(N)(=O)=O)cc1[N+](=O)[O-],7,6,3,-27,43,60*,93,101
CCc1nonc1NC(=O)c1oc2c(C)c(C)ccc2c1C,-3,-3,-5,0,5,43*,98,89
CCOC(=O)C(CC)n1cnc2c(nnn2-c2cccc(OC)c2)c1=O (stereo not given),-3,2,-3,3,5,65*,107,95
